Assay results published in ChEMBL document CHEMBL3988442, “University of Dundee, Small-Polar-MMV Screening Library” (2021).
Hit rate of the full screen: of about 69,000 compounds, about 950 (1.4%) showed an effect of 50% or more. Shown is part of a subset that was picked to be rich in strong results.

These molecules were tested on Mycobacterium tuberculosis (assay: Cornell M. t heat shock assay; also: in the data most compounds retested in dose-response had high values).
Type: functional, organism-based
Design: dose or concentration left out as unconfirmed

| SMILES | Percent Effect |
| --- | --- |
| Cc1ccc(CN2CCc3onc(C(=O)Nc4cccnc4)c3C2)o1.O=C(O)C(F)(F)F.O=C(O)C(F)(F)F | 26.18% |
| CC1(C)Cc2cc(-c3cncn3CCNC3CCS(=O)(=O)C3)ccc2O1.Cl (stereo not given) | 8.949% |
| CCc1c(C)sc2ncnc(N3C[C@H](O)[C@@H](N4CCCC4)C3)c12 | 59.45% |
| FC(F)(F)c1ccccc1CN1CCOC[C@H](Oc2cccnc2)C1 | -28.03% |
| O=C(O)C(F)(F)F.O=C(O)C(F)(F)F.O=C1CC2(CCN(Cc3ccncc3)C2)CN1c1ccc2c(c1)OCO2 (stereo not given) | -29.31% |
| Cl.NCc1ccc(Oc2ccc(F)c(F)c2)cc1C(F)(F)F | 1.199% |
| O=C(O)C(F)(F)F.O=C(O)C(F)(F)F.c1cncc(OC[C@@H]2CC[C@H]3[C@H](CCN3Cc3cccs3)O2)c1 | -169% |
| COc1c(CNCc2ccc(C(=O)N3CCCC3)cc2)c(C)nn1C.Cl | -14.26% |
| Cc1cc(N2CCN(Cc3cn(C)nc3C)CC2)cc(C2CCCN2)n1.Cl (stereo not given) | -11.47% |
| COc1c(CNC(c2ccccc2)c2nccn2C)c(C)nn1C (stereo not given) | -17.9% |
| COc1ccc2[nH]c(CNc3cc(C4CCNCC4)nc(C)n3)cc2c1 | 101.5% |
| Cc1ccc(C2CCCN2S(=O)(=O)N(C)Cc2cnccn2)o1 (stereo not given) | -5.103% |
| Cc1nc(CN(C)C2CCN(Cc3ccc4ccccc4n3)C2)no1 (stereo not given) | 86.18% |
| Cc1nnc2n1CCN(Cc1ncc(-c3ccccc3)o1)C2 | -5.111% |
| Cc1noc(C)c1CN1CCc2c(CNc3nccs3)n[nH]c2C1.O=C(O)C(F)(F)F | 8.041% |
| CC[C@@H]1N(Cc2ccco2)CCC[C@]12CCC(=O)N2C.O=C(O)C(F)(F)F | -19.47% |
| COC[C@H]1CC[C@@H]2[C@@H](CCN2Cc2ccco2)O1.O=C(O)C(F)(F)F | -6.92% |
| Cc1oncc1C(=O)NCc1cc(=O)n2c(n1)CN(CC(C)C)CCC2.O=C(O)C(F)(F)F | -11.26% |
| CN(C)S(=O)(=O)NCc1cccnc1Oc1ccccc1 | -4.23% |
| Cc1cnn(CC(=O)NCC2CCN(c3cc(Cl)ccc3C)C2)c1 (stereo not given) | 0.4801% |
| CC(C)Cc1nc(CN(C)c2cc(C(C)C)nc3ccnn23)no1 | 23.84% |
| CS(=O)(=O)CC(=O)N1C[C@H]2CCC[C@@]2(COCc2ccccn2)C1.O=C(O)C(F)(F)F | 1.254% |
| CCC1(O)CCCN(c2ncnc3c2c(C)nn3C)C1 (stereo not given) | 10.34% |
| CO[C@@H]1CC[C@H]2[C@H]1OCCN2CC1CC1.O=C(O)C(F)(F)F | -34.92% |
| CCc1cnc(N2Cc3cnc(C(C)(C)C)nc3C2)nc1 | 15.36% |
| c1ccc(CCN2CCCC2c2cccc(Nc3nccs3)n2)cc1 (stereo not given) | 104.9% |
| N#Cc1ccc(N2CCCC3(CCC(=O)N3CC3CC3)CC2)nc1.O=C(O)C(F)(F)F (stereo not given) | 42.6% |
| Cn1ncc2ccc(C3CCCN(Cc4cccs4)C3)nc21 (stereo not given) | 13.99% |

| SMILES | Percent Effect |
| --- | --- |
| Cc1nc(CN2CCCN(C(=O)COCC3CC3)CC2)cs1 | 36.12% |
| O=C(O)c1cc(-c2ccn(CC3CC3)n2)n2ccccc12 | -0.3144% |
| Cc1cccc(N2CCOCC3(C2)CN(c2ccoc2)C(=O)CO3)n1.O=C(O)C(F)(F)F (stereo not given) | 36.14% |
| Cc1cc(NC(=O)CN2C(=O)CC(C)(C)c3ccccc32)no1 | 6.008% |
| Cc1cccc(C2CCCN2Cc2nc(N)nc(N(C)C)n2)c1C (stereo not given) | 47.4% |
| Cc1cc2nc(C(C)C)cc(NCC(c3ccccn3)N(C)C)n2n1 (stereo not given) | 107.7% |
| C1CC(CN2C[C@H]3CC[C@@H]2CN(Cc2noc(C4CCCC4)n2)C3)C1 | 69.475% |
| CC(c1cccc(-c2nccn2CCc2ccccn2)c1)N(C)C (stereo not given) | -27.93% |
| Cl.Cl.Clc1cccc(C[C@@H]2NCCC[C@@H]2Nc2ccccc2)c1 | 104.8% |
| CCc1nc(CN2CCCN(C(=O)c3cn[nH]c3C)CC2)cs1 | 14.33% |
| Cc1nc2c(c(C)c1CC(=O)NCc1cccs1)c(=O)[nH]n2C | 11.25% |
| Cc1ccc(CNC2CCc3[nH]c(=O)ccc3C2)cc1C.O=C(O)C(F)(F)F (stereo not given) | -33.52% |
| Cc1ccn(-c2ccccc2NCc2cscn2)n1 | -34.26% |
| O=C1CCC(=O)N1CCn1nnc(-c2cccc(Cl)c2)n1 | -24.84% |
| O=C(O)C(F)(F)F.O=C1CCCN1Cc1nnc2n1CCN(Cc1ccco1)CC2 | 8.62% |
| COC(=O)CSc1nnc(CCNC(=O)OC(C)(C)C)o1 | 12.63% |
| O=S(=O)(C/C=C/c1ccccc1)Cc1nc(C2CC2)no1 | 19.84% |
| CN1CC(=O)N(c2cccc(F)c2)CC12CCN(Cc1cnn(C)c1)C2.O=C(O)C(F)(F)F.O=C(O)C(F)(F)F (stereo not given) | -4.947% |
| Cc1nc(CN2CCCCC2Cn2cccn2)nc2ccccc12 (stereo not given) | 49.4% |
| Cc1cnn(CC2CCCN2CC(=O)Nc2nccs2)c1 (stereo not given) | 102.3% |
| Cc1nccc(NCc2cncc3c2CCN(CCN(C)C)C3)n1 | 3.393% |
| CC(c1cccc(F)c1)N1CCN(Cc2nccn2C)CC1 (stereo not given) | -12.42% |
| O=C(O)C(F)(F)F.O=C(O)C(F)(F)F.O=C(O)C(F)(F)F.c1ccc(CN2CCCC3(CCN(Cc4cccs4)C3)C2)nc1 (stereo not given) | 0.0284% |
| O=C(O)C(F)(F)F.O=C(O)C(F)(F)F.c1cc(CO[C@@H]2CC[C@H]3[C@H]2OCCN3CC2CCOCC2)ccn1 | -2.91% |
| CCCOC1CCCN(Cc2nc(-c3ccc(F)cc3F)oc2C)C1 (stereo not given) | -26.76% |
| CCc1cnc(CN(C)C2CCN(CCc3ccccn3)C2)o1 (stereo not given) | 105.9% |
| O=C(Cc1cnccn1)N1C[C@H]2CC[C@@H]1CN(Cc1cscn1)C2 | -4.902% |
